PubChem BioAssay AID2642 (Johns Hopkins Ion Channel Center, 2010)
Among all 310,000 compounds or so, about 3,900 (1.3%) were called active.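 How the source made its calls: active means compounds whose thallium flux B-score, printed positive for inhibition, exceeds three library SD while starting fluorescence stays within three; inactive means the rest.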 The entries come from a sample that favours actives as a whole.

Target: Potassium voltage-gated channel subfamily KQT member 1 (Homo sapiens) (UniProt P51787)
Sequence (P51787 whole entry, looked up): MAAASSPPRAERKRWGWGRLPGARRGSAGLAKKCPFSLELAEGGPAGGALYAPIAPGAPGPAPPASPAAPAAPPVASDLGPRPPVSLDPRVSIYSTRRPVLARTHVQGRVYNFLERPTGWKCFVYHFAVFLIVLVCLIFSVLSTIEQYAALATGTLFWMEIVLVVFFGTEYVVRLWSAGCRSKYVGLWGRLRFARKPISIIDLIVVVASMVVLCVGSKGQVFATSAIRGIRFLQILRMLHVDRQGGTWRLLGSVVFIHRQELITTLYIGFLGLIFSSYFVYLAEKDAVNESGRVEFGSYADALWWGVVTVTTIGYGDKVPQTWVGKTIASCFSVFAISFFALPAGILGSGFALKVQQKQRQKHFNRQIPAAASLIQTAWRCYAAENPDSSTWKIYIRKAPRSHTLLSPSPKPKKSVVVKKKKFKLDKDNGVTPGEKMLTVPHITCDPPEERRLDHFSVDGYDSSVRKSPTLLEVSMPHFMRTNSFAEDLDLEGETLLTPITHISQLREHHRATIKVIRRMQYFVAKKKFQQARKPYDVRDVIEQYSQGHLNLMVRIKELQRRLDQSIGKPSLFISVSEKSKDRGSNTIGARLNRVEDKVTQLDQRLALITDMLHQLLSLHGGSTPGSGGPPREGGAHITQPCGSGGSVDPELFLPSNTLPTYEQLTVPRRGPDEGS
Assay: KCNQ1 potassium current blockers – cell-based, thallium flux, high-throughput, primary screen (AID 2642);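 further: channel opened by potassium depolarization with thallium stimulus after 20 min compound exposure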
Details: CHO-K1 KCNQ1, FluxOR thallium flux fluorescence, at 10 µM; active compounds read high

B-score, inactive:
COc1ccccc1Cn1c(C)nnc1-c1cnn(C)c1N, CN(C)CCN(C(=O)C1CCCCC1)c1nc2cc3c(cc2s1)OCO3, CCOC(=O)C1CCN(C(=O)C2CCN(S(=O)(=O)CC)CC2)CC1, CCOc1ccc(NC(=O)CN(C)C(=O)c2c(C)noc2C)cc1OCC, CCCOc1cccc(C(=O)Nc2ccccc2C(=O)N2CCN(C)CC2)c1, Cc1nc(N2CCOCC2)c2c(C)c(C(=O)Nc3ccc(C(F)(F)F)cc3)sc2n1, COc1ccccc1N(C)S(=O)(=O)c1ccc(Cl)c(C(=O)N2CCC(C(N)=O)CC2)c1, CCOC(=O)N1CCN(CCC(=O)Nc2ccccc2)CC1, Cc1cc(/C=C2/C(=N)N3C(=NC2=O)SN=C3S(C)(=O)=O)c(C)n1-c1ccccc1, COc1ccccc1N1CCN(C(=O)c2ccc(NC3=NC4CS(=O)(=O)CC4S3)cc2)CC1 (configuration not stated), NS(=O)(=O)c1cc2c(cc1Cl)NC(C(Cl)Cl)NS2(=O)=O (configuration not stated), COc1ccc(CNC(=O)c2c[nH]c3c(OC)cc(OC)cc3c2=O)cc1, O=S(=O)(NCCSc1ccccn1)c1ccc(Cl)cc1, CN(Cc1ccccc1)C(=O)COC(=O)c1ccccc1Nc1ccccc1, COc1ccccc1C1SCCN1C(=O)c1ccc([N+](=O)[O-])cc1 (configuration not stated), O=C(O)c1ccccc1NC(=O)c1ccccc1-c1ccccc1C(=O)O, COc1ccc(-c2oc(/N=C/N3CCCC3)c(C#N)c2-c2ccc(OC)cc2)cc1, CCCCSc1nc2ccccc2[nH]1, COc1ccc(/C=C2\SC(=O)N(CCC(=O)NCCCn3ccnc3)C2=O)cc1, CCN(CC(=O)Nc1c(F)cccc1F)C(=O)c1ccc(Sc2nncn2C)c([N+](=O)[O-])c1, Cc1ccc(C(=O)NCC(=O)NCc2cc(=O)n(C)c(=O)n2C)cc1, CCOC(=O)c1ccc(NC(=O)c2cccnc2)cc1, NC(=O)[C@H]1CC2(CC(c3cccc(NC(=O)[C@H]4CCC(=O)N4)c3)=NO2)CN1C(=O)c1ccccc1C(=O)c1ccccc1 (some centres not stated), CN(C)C(=O)c1ccc(NC(=O)c2ccccc2-c2ccccc2)cc1, CC1CCN(CCC(=O)Nc2ccccc2)CC1, NC(=O)c1ncc(C(F)(F)F)cc1Oc1ccc(F)cc1, Cc1nc2c(C(=O)NCc3cccs3)cnn2c(C)c1Cc1ccc(F)cc1, COc1ccccc1N1CCN(c2ccc([N+](=O)[O-])nc2)CC1, CC(=O)N/C(=C/c1ccc(Cl)cc1)C(=O)NCCc1c[nH]c2ccccc12, COc1ccc(N(C)S(=O)(=O)c2ccc3c(c2)CC(C)N3C(=O)C2CC2)c(OC)c1 (configuration not stated), COc1ccc(NC(=O)CSc2nncc(=O)n2N)cc1OC, COc1ccc2c(c1)c(=O)c(C(=O)c1ccc(Cl)cc1)cn2CC(=O)Nc1ccc(F)cc1, Cc1ccc(S(=O)(=O)NC(=O)Nc2nc(-c3ccc(F)c(F)c3)cs2)cc1, Cc1cnc(C(=O)OCC(=O)NCCCc2ccccc2)cn1, CCOC(=O)c1sc(NC(=O)CSc2nc(C)cc(C(F)(F)F)n2)c(C#N)c1C, Cc1c(CN2CC[C@@H](N3CCN(c4ccccn4)CC3)[C@H](O)C2)[nH]c2ccc(F)cc12, Cc1ccc(S(=O)(=O)N2CCC3(CC2)OCCO3)c(C)c1, O=C(c1ccccc1)N1N=C(c2ccccc2O)CC1c1ccc(Br)cc1 (configuration not stated), COc1ccccc1NC(=O)C[n+]1ccccc1, COc1ccc(C(=O)Nc2sc(C)c(C)c2CN2CCOCC2)cc1, CCOC(=O)C1CCc2nc3ccccc3c(=O)n21 (configuration not stated), Cc1csc(NC(=O)CSc2nnc(-c3cccnc3)o2)n1, Oc1cccc(/C=N/Nc2ccc(Cl)nn2)c1O, CCOC(=O)N1CCN(C(=O)c2cc3c(-c4ccc(Cl)cc4)nn(C)c3s2)CC1, S=C(Nc1cccc(Cl)c1)Nc1ccc2cn[nH]c2c1, COc1ccc(OC)c(Nc2nc3ccccc3n3cnnc23)c1, CC(C)c1ccc(NC(=O)NC2CCCCC2)cc1, CS(=O)(=O)c1ccc(Cl)c(NC(=O)COC(=O)c2cccc(S(=O)(=O)N3CCCC3)c2)c1, CCOc1ccc(S(=O)(=O)N2CCC(C(=O)OCc3ccc(OC)cc3)CC2)cc1, CCCc1ccc(C(=O)[C@@H]2[C@@H](C(C)=O)N3c4ccc(F)cc4C=C[C@@H]3[C@@]23C(=O)Nc2ccccc23)cc1, COc1ccc(S(=O)(=O)NCC(=O)NCc2cc(=O)n(C)c(=O)n2C)cc1F, O=C(O)c1ccccc1-c1ccccc1C(=O)Nc1ccccc1Br, CCOC(=O)CC1COCCN1C(=O)c1cc(COc2ccc(F)c(F)c2)on1 (configuration not stated), COc1ccc(S(=O)(=O)NCCc2c[nH]c3ccccc23)cc1OC, COCCN1Cc2cccc(C(=O)Nc3ccccc3OC)c2C1=O, COc1ccc(CCNCC(O)Cn2ccc3ccccc32)cc1OC (configuration not stated), CN1CCN(CCCNC(=O)c2ccc(/C=C3\Oc4ccccc4N(Cc4ccc(Cl)cc4)C3=O)cc2)CC1, CC(=O)N/N=C/c1cc2c(cc1[N+](=O)[O-])OCO2, COc1ccc(C(=O)C2CCCN(Cc3ccc4nonc4c3)C2)c(C)c1 (configuration not stated), CCOC(=O)c1ccc(NC(=O)CCn2c(=O)oc3ccccc32)cc1, O=C(c1cc(COc2ccc(F)c(F)c2)on1)N1CCOCC1, CN1CCN(CC(=O)Nc2cccc([N+](=O)[O-])c2)CC1, COc1ccc(CN(C)C(C)C(=O)NC2CCCc3ccccc32)cc1 (configuration not stated), COc1ccc(-c2ccc(Nc3ccc(S(=O)(=O)N4CCCC4)cc3)nn2)cc1OC, O=C(CCN1C(=O)c2ccccc2C1=O)Nc1ccncc1, CCCCc1ccc(NC(=O)NCc2cccnc2)cc1, CC1CCN(C(=S)NC(=O)c2ccccc2Br)CC1, O=c1c2c(nc3cc(-c4cccc(Cl)c4)[nH]n13)CCCC2, CCc1nnc(NC(=O)CCCSc2nc3ccccc3[nH]2)s1, CCCCCCOC(=O)NCC(O)c1ccccc1 (configuration not stated), Cc1nc(C(=O)NCc2ccccc2)sc1C1(C)CC(c2cccnc2)=NO1 (configuration not stated), COc1ccc(Nc2ncnc3ccc(Br)cc23)c(OC)c1, CC(=O)c1cccc(NC(=O)c2ccncc2)c1, COc1ccc(NC(=O)c2cnc(NS(=O)(=O)c3ccccc3)nc2)cc1, CN(C(=O)CCNC(=O)Cn1ccc2ccccc2c1=O)c1ccc(Br)cc1, Cc1ccc(C)c(N2CCN(S(=O)(=O)c3c(C)[nH]c(C)c3C(=O)N3CCCC3)CC2)c1, O=C(NNC(=O)c1csc(-c2cccnc2)n1)Nc1ccc(Cl)cc1, CCOC(=O)N1CCN(c2c(NCCCN3CCCC(C)C3)c(=O)c2=O)CC1 (configuration not stated), O=C(O)c1ccc(OCC2CCCO2)cc1 (configuration not stated), O=C(Nc1ccc2c(c1)OCCO2)C(c1ccc(F)cc1)N1CCCCC1 (configuration not stated), Cc1cc(N2C(=O)C(O)=C(C(=O)c3ccc(C)o3)C2c2ccc(OCc3ccccc3)cc2)no1 (configuration not stated), CN(Cc1ccc(F)cc1Cl)S(=O)(=O)c1cccs1, CCSc1nsc(NC(=O)Nc2ccccc2OC)n1, CC(NC(=O)COC(=O)C1CCN(S(=O)(=O)c2ccccc2C(F)(F)F)CC1)c1ccccc1 (configuration not stated), O=S(=O)(Nc1ccccc1Br)c1cccs1, c1ccc2c(NCC3CCCO3)nc(-c3ccncc3)nc2c1 (configuration not stated), CN(C)c1ccc(/C=N\S(=O)(=O)c2ccccc2)cc1

B-score, active:
O=[N+]([O-])c1ccc(O)c(/C=N/Nc2ccccc2[N+](=O)[O-])c1 9, CCCc1cc(=S)n2c([nH]c3ccccc32)c1C#N 8, COc1ccccc1N1CCN(c2ncnc3sc(C)c(-c4ccccc4)c23)CC1 9, CN(C)C(=O)c1ccc2c(c1)C1C3CCC(C3)C1C(c1ccccc1)N2 (configuration not stated) 6, CCOC(=O)c1c(NC(=O)C(C)Sc2c[nH]c3ccccc23)sc2c1CCC2 (configuration not stated) 12, CC(=O)N(C1=C(Cl)C(=O)c2ccccc2C1=O)c1ccc(C(=O)O)cc1 17, Cc1cc2nc3c(=O)n(Cc4ccccc4)c(=O)[nH]c3nc2cc1N 8, COc1ccc(CC(=O)Nc2nc(-c3ccc(F)c(F)c3)cs2)cc1OC 9, CCc1ccc2c(c1)C1(NN=C(c3ccccc3)S1)C(=O)N2 (configuration not stated) 11, COC(=O)c1cc(NC(=O)c2cc(C(C)(C)C)nn2Cc2cccc(C)c2)ccc1N1CCOCC1 6, CCCC(=O)N1CCN(c2nnc(-c3ccc(C)cc3)c3ccccc23)CC1 7, CCOC(=O)C(C)n1cnc2scc(-c3ccc(C)c(C)c3)c2c1=O (configuration not stated) 6, Cc1cccc(CSc2ccc(-c3cccs3)nn2)c1 7, Fc1ccc2[nH]c3c(N4CCSCC4)ncnc3c2c1 8, Cc1cccc(-n2cc(CN3CCN(C(=O)c4ncn[nH]4)CC3)c(-c3cccc(F)c3)n2)c1 10, FC(F)Oc1ccc(NC(=S)NCc2ccco2)cc1Cl 7, C=CCSc1nsc(NC(=O)Nc2cccc(C(C)=O)c2)n1 12, Cn1nccc1C(=O)NC1CCCc2c1cnn2-c1ccccc1F (configuration not stated) 6, C=CCOC(=O)C1=C(C)NC(SCC(=O)OCC)=C(C#N)C1c1ccc(C)cc1 (configuration not stated) 6, COc1ccc(-c2cc(C(F)(F)F)nc(S(C)(=O)=O)n2)cc1OC 7
